# Data published in the supplement of paper PMC8877412.
# Counter-ions that a name gives are not always drawn. ± gives the uncertainty stated by the source.
# System: NCC-PMP1-C1
# Test: cell viability relative to DMSO control; higher = less growth inhibition
# Details: 10 µM; 72 h
# Method: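 NCC-PMP1-C1 pseudomyxoma peritonei cells were seeded in 384-well plates coated with Matrigel and MEF (1e4 cells). Viability was read after 72 h by CCK-8 and expressed as % of the DMSO control, mean ± SD of duplicates.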
row,SMILES,cell viability [%]
1,Nc1nc(F)nc2c1ncn2[C@@H]1O[C@H](COP(=O)(O)O)[C@@H](O)[C@@H]1O [Fludarabine Phosphate],-11.4 ± 1.5
2,CNC(=O)c1cc(Oc2ccc(NC(=O)Nc3ccc(Cl)c(C(F)(F)F)c3)c(F)c2)ccn1 [Regorafenib (BAY 73-4506)],147 ± 11
3,CC1=C(CC(=O)O)c2cc(F)ccc2/C1=C\c1ccc([S+](C)[O-])cc1 (stereo not given) [Sulindac],111 ± 29
4,CCCCNc1ncc(-c2ccc(CN3CCOCC3)cn2)c(NC2CCC(O)CC2)n1 (stereo not given),43.4 ± 2
5,O=C1NC(=O)[C@@H](c2cn3c4c(cccc24)CCC3)[C@@H]1c1c[nH]c2ccccc12 [Tivantinib (ARQ 197)],79.8 ± 7.7
6,O=C(Nc1nc2cccc(-c3ccc(CN4CCS(=O)(=O)CC4)cc3)n2n1)C1CC1 [Filgotinib (GLPG0634)],93.7 ± 8.6
7,O=C(O)C1(C(=O)O)CCC1.[NH2-].[NH2-].[Pt+2] [Carboplatin],61.9 ± 9.4
8,CCN1CCN(Cc2ccc(Nc3ncc(F)c(-c4cc(F)c5nc(C)n(C(C)C)c5c4)n3)nc2)CC1 [Abemaciclib mesylate],77.7 ± 1.2
9,COc1ccc2[nH]c([S@@+]([O-])Cc3ncc(C)c(OC)c3C)nc2c1 [Esomeprazole Sodium],108 ± 1.5
10,CNC[C@H](O)c1ccc(O)c(O)c1 [Epinephrine Bitartrate],127 ± 6.3
11,C=C1C[C@@H]2CC[C@@]34C[C@H]5O[C@H]6[C@@H](O3)[C@H]3O[C@H](CC[C@@H]3O[C@H]6[C@H]5O4)CC(=O)C[C@@H]3[C@@H](OC)[C@@H](C[C@H](O)CN)O[C@H]3C[C@H]3O[C@@H](CC[C@@H]1O2)C[C@@H](C)C3=C [Eribulin],53.95 ± 0.3
12,C#CCC(Cc1cnc2nc(N)nc(N)c2n1)c1ccc(C(=O)N[C@@H](CCC(=O)O)C(=O)O)cc1 (stereo not given in full) [Pralatrexate],104 ± 9.8
13,Nc1ccn([C@@H]2O[C@H](CO)[C@@H](O)C2(F)F)c(=O)n1 [Gemcitabine],68.1 ± 11
14,C[C@H](NC(=O)Cc1cc(F)cc(F)c1)C(=O)N[C@H](C(=O)OC(C)(C)C)c1ccccc1,96.2 ± 2.6
15,C=CC(=O)N1CCC[C@@H](n2nc(-c3ccc(Oc4ccccc4)cc3)c3c(N)ncnc32)C1,59 ± 5.5
16,CC[C@]1(O)C[C@H]2CN(CCc3c([nH]c4ccccc34)[C@@](C(=O)OC)(c3cc4c(cc3OC)N(C=O)[C@H]3[C@@](O)(C(=O)OC)[C@H](OC(C)=O)[C@]5(CC)C=CCN6CC[C@]43[C@@H]65)C2)C1 [Vincristine],50.8 ± 0.53
17,Cc1nc(NC(=O)N2CCC[C@H]2C(N)=O)sc1-c1ccnc(C(C)(C)C(F)(F)F)c1 [Alpelisib],56.6 ± 3
18,O=c1c(-c2ccc(O)cc2)coc2cc(O)cc(O)c12 [Genistein],100 ± 2.1
19,Nc1cc(C(Cl)=C(Cl)Cl)c(S(N)(=O)=O)cc1S(N)(=O)=O [Clorsulon],117 ± 9.7
20,FC(F)(F)c1ccc(/C=C/c2nc(COc3ccc(CCCCn4ccnn4)cc3)co2)cc1 [Mubritinib (TAK 165)],171 ± 3.5

row,SMILES,cell viability [%]
1,"O=c1[nH]cc(F)c(=O)[nH]1 [Fluorouracil (5-Fluoracil, 5-FU)]",86.7 ± 7.5
2,COC(=O)C[C@](O)(CCCC(C)(C)O)C(=O)O[C@@H]1C(OC)=C[C@]23CCCN2CCc2cc4c(cc2[C@H]13)OCO4 [Homoharringtonine],-1.02 ± 0.42
3,Nc1nc(F)nc2c1ncn2[C@@H]1O[C@H](CO)[C@@H](O)[C@@H]1O [Fludarabine],114 ± 29
4,COc1c2ccoc2cc2oc(=O)ccc12 [Bergapten],87.3 ± 5
5,COC(=O)c1ccc2c(C(=Nc3ccc(N(C)C(=O)CN4CCN(C)CC4)cc3)c3ccccc3)c(O)[nH]c2c1 [Nintedanib (BIBF 1120)],23.9 ± 1.6
6,Clc1ccc(Nc2nnc(Cc3ccncc3)c3ccccc23)cc1 [Vatalanib (PTK787) 2HCl],84.5 ± 1.8
7,Nc1ccn([C@@H]2O[C@H](CO)[C@@H](O)C2(F)F)c(=O)n1 [Gemcitabine HCl],67.5 ± 15
8,O=[n+]1c(CBr)c(CBr)n([O-])c2ccccc21 [Conoidin A],112 ± 22
9,COc1cc2nccc(Oc3ccc(NC(=O)C4(C(=O)Nc5ccc(F)cc5)CC4)cc3)c2cc1OC [Cabozantinib malate (XL184)],52.5 ± 6.2
10,Nc1ccn([C@@H]2O[C@H](CO)[C@@H](O)[C@@H]2O)c(=O)n1 [Cytosine β-D-arabinofuranoside hydrochloride],74.2 ± 10
11,CC(=O)O[C@H]1C(=O)[C@@]2(C)[C@H]([C@H](OC(=O)c3ccccc3)[C@]3(O)C[C@H](OC(=O)[C@H](O)[C@@H](NC(=O)c4ccccc4)c4ccccc4)C(C)=C1C3(C)C)[C@]1(OC(C)=O)CO[C@@H]1C[C@@H]2O [Paclitaxel],81.6 ± 12
12,CN(Cc1cnc2nc(N)nc(N)c2n1)c1ccc(C(=O)N[C@@H](CCC(=O)O)C(=O)O)cc1 [Methotrexate],110 ± 1.7
13,O=c1[nH]c(=O)n([C@H]2C[C@H](O)[C@@H](CO)O2)cc1F [Floxuridine],108 ± 12
14,Cc1cc(Nc2ncc(Cl)c(Nc3ccccc3S(=O)(=O)C(C)C)n2)c(OC(C)C)cc1C1CCNCC1 [Ceritinib (LDK378)],-3.34 ± 0.36
15,CC1(COc2ccc3c(c2)ncn3-c2ccc3cccc(N4CCC(N)CC4)c3n2)COC1,70 ± 8.6
16,Cc1nc(Nc2ncc(C(=O)Nc3c(C)cccc3Cl)s2)cc(N2CCN(CCO)CC2)n1 [Dasatinib Monohydrate],41.1 ± 8.4
17,COc1nc(N)nc2c1ncn2[C@@H]1O[C@H](CO)[C@@H](O)[C@@H]1O [Nelarabine],127 ± 21
18,CO[C@H]1C[C@@H]2CC[C@@H](C)[C@@](O)(O2)C(=O)C(=O)N2CCCC[C@H]2C(=O)O[C@H]([C@H](C)C[C@@H]2CC[C@@H](OCCO)[C@H](OC)C2)CC(=O)[C@H](C)/C=C(\C)[C@@H](O)[C@@H](OC)C(=O)[C@H](C)C[C@H](C)/C=C/C=C/C=C/1C [Everolimus (RAD001)],83.3 ± 7.4
19,CC(C)(C)c1cc(NC(=O)Nc2ccc(-c3cn4c(n3)sc3cc(OCCN5CCOCC5)ccc34)cc2)no1 [Quizartinib (AC220)],78.9
20,CCS(=O)(=O)N1CCN(c2ccc(Nc3ncc(C(N)=O)c(NC4CC4)n3)cc2)CC1,71.8 ± 3.5
